Most compounds without a hit are left out; they make up all but 3.5% or so of the library.
FBW7 act – human FBW7 E3 ligase activation, primary screen | Q969H0 | AlphaScreen FBW7–phospho-cyclin E peptide binding, activator screen | normalized activity (activation), % at 26.1 µM | 650,000 tested, 0.13% active; in the data active = normalized activity above about 1.9%;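 also: purified mutant Fbw7 with reduced substrate affinity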
TEAD-YAP block – TEAD-YAP interaction inhibition; HEK-TIYL cells, TEAD-Gal4/YAP UAS-luciferase luminescence; inhibition, % at 9.12 µM; 640,000 tested, 1.4% active; in the data active = inhibition above about 32%;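 also: 0% = median of test compound wells and 100% = reference inhibitor wells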
GPR151 ag – activators of human GPR151; Q8TDV0; activation, % at 11.2 µM; 650,000 tested, 1% active; PathHunter beta-arrestin GPR151 cells, luminescence; in the data active = activation above about 4.9%;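 also: 0% = median of compound wells and 100% = cells with positive control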
MITF primary – blocks human microphthalmia-associated transcription factor. O75030. AlphaScreen MITF homodimerization, bead proximity signal. inhibition, % at 2.6 µM. 650,000 tested, 0.91% active; in the data active = inhibition above about 50%;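 also: 0% = vehicle wells with protein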
Target sequence (O75030 whole entry, looked up): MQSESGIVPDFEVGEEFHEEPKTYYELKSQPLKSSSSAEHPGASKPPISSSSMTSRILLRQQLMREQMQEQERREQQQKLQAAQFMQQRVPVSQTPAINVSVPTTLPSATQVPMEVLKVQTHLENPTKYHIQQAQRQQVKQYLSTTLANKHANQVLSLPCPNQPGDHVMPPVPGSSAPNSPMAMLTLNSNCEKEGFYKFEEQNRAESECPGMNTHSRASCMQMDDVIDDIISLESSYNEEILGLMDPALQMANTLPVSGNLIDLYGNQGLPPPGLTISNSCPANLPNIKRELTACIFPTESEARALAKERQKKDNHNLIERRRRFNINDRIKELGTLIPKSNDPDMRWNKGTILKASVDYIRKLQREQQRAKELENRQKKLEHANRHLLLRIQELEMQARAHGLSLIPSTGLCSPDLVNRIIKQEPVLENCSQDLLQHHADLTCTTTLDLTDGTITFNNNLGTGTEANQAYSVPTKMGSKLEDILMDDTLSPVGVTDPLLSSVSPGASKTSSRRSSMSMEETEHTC
MITF inh conf – confirmation of human MITF inhibitors; shares compounds with MITF primary; AlphaScreen MITF homodimerization, biotin/His-MITF beads; inhibition, % at 2.6 µM; 4,700 tested, 16% active;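 active = inhibition above a cutoff derived from the DMSO control wells, cut at about 28% in these data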;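 also: 0% = MITF dimer wells with DMSO only; inhibitors lower the bead chemiluminescence by keeping MITF from dimerizing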
AS interf DR – AlphaScreen optical interference, dose response counter-screen; IC50, µM; 480 tested, 6% active; AlphaScreen optical interference counterscreen, cell-free; shares compounds with MITF primary; call rule not given here
AlphaScreen intf2 – counter-screen: compounds optically interfering with AlphaScreen; shares compounds with MITF primary; LysRS AlphaScreen counterscreen, signal interference, triplicate; inhibition, % at 2.6 µM; 4,700 tested, 7.6% active; AID 1259376;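 active = inhibition above a cutoff derived from the DMSO control wells, cut at about 30% in these data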
* marks the source's active call; other numbers are inactive results; ! = a repeat was not active.

How did O=C1CCC(CCNCCOc2ccc(F)cc2)N1Cc1cccc(Cl)c1 (stereo not drawn) do in these assays?
FBW7 act: -0.1; TEAD-YAP block: -2.8; GPR151 ag: -0.5; MITF primary: 70.9*; MITF inh conf: 0.6; AlphaScreen intf2: 3.0

Results for CN(C)c1cccc(C(=O)N2N=C(C(F)F)CC2(O)C(F)F)c1 (stereo not drawn) ?
FBW7 act: 0.5; TEAD-YAP block: 9.4; GPR151 ag: -0.6; MITF primary: 75.0*; MITF inh conf: 12.8; AlphaScreen intf2: 19.2

How did Fc1ccc(CN2CCC(N3CCOCC3)CC2)cc1 do in these assays?
FBW7 act: 0.0; TEAD-YAP block: 1.7; GPR151 ag: -1.1; MITF primary: 60.7*; MITF inh conf: -9.1; AlphaScreen intf2: 1.4

Results for O=C(CN1CCN(Cc2cccc3ccccc23)CC1)c1ccco1 ?
FBW7 act: -0.1; TEAD-YAP block: -1.2; GPR151 ag: -1.0; MITF primary: 67.2*; MITF inh conf: 6.0; AlphaScreen intf2: 9.7

How did COc1ccc([N+](=O)[O-])cc1NC(=O)C1(c2ccc(OC)c(OC)c2)CCCC1 do in these assays?
FBW7 act: 0.0; TEAD-YAP block: -8.0; GPR151 ag: 0.3; MITF primary: 53.5*; MITF inh conf: -14.2; AlphaScreen intf2: -6.7

What do the screens show for `O=C(Nc1ccc(Oc2ccc(Cl)cc2)cc1)c1ccccc1C(=O)c1ccc(Cl)c([N+](=O)[O-])c1`?
FBW7 act: -0.1; TEAD-YAP block: 11.4; GPR151 ag: 2.2; MITF primary: 5.7

How did CCN1CCN(CCOc2cc(C)ccc2C(C)C)CC1 do in these assays?
FBW7 act: 0.1; TEAD-YAP block: -3.0; GPR151 ag: -1.7; MITF primary: 52.4*; MITF inh conf: -7.1; AlphaScreen intf2: -2.5

What do the screens show for `N#CCCN(CC(=O)c1ccc(Br)cc1)Cc1ccco1`?
FBW7 act: -0.1; TEAD-YAP block: -4.7; GPR151 ag: -0.5; MITF primary: 62.6*; MITF inh conf: 0.3; AlphaScreen intf2: 9.1

What do the screens show for `Cc1ccccc1NC(=O)CNC(=O)C1CCCCC1`?
FBW7 act: 0.0; TEAD-YAP block: -2.7; GPR151 ag: -1.2; MITF primary: -5.4

What do the screens show for `CN1C(C(=O)Nc2cccc(O)c2)=CC(c2ccc(F)cc2)=NS1(=O)=O`?
FBW7 act: 0.1; TEAD-YAP block: 0.7; GPR151 ag: -0.7; MITF primary: 12.0

What do the screens show for `COc1ccc(C(=O)Nc2ccc3c(c2)C(=O)N(c2ccccc2)C3=O)cc1[N+](=O)[O-]`?
FBW7 act: 0.0; TEAD-YAP block: 2.2; GPR151 ag: -0.7; MITF primary: -7.1

Results for CCN1CCN(CC(=O)Nc2nnc(C)s2)CC1 ?
FBW7 act: 0.1; TEAD-YAP block: 3.9; GPR151 ag: -0.2; MITF primary: 74.2*; MITF inh conf: 7.8; AlphaScreen intf2: 9.1

How did COCCNc1c(-c2cn(C)nc2C)nc2cnccn12 do in these assays?
FBW7 act: 0.2; TEAD-YAP block: 4.7; GPR151 ag: 0.1; MITF primary: 7.1

Results for Cc1cccc(N)c1NC(=O)c1ccccc1 ?
FBW7 act: 0.1; TEAD-YAP block: -6.6; GPR151 ag: -1.4; MITF primary: 11.2

How did Cc1cc(NC(=O)COC(=O)CCCCC(=O)c2[nH]c(=O)[nH]c2C)no1 do in these assays?
FBW7 act: -1.5; TEAD-YAP block: 8.8; GPR151 ag: 1.4; MITF primary: 116.0*; MITF inh conf: 111.7*; AlphaScreen intf2: 92.9*

Results for CCCn1c2ccccc2c2nnc(SCC(=O)Nc3ccccc3C#N)nc21 ?
FBW7 act: 0.0; TEAD-YAP block: -6.1; GPR151 ag: -0.4; MITF primary: -2.7

How did CCCCc1[nH]nc2c1C1(CCN(C)CC1)C(C#N)=C(N)O2 do in these assays?
FBW7 act: 0.0; TEAD-YAP block: 15.1; GPR151 ag: 0.5; MITF primary: 20.7

Results for Cn1c(SCC#N)nnc1-c1cnccn1 ?
FBW7 act: -0.3; TEAD-YAP block: -0.9; GPR151 ag: 0.5; MITF primary: 68.6*; MITF inh conf: 9.7; AlphaScreen intf2: 18.5

What do the screens show for `CCN1CCN(CCCCOc2cccc(C(F)(F)F)c2)CC1`?
FBW7 act: -0.2; TEAD-YAP block: 9.8; GPR151 ag: 0.4; MITF primary: 64.5*; MITF inh conf: 7.2; AlphaScreen intf2: 7.4

How did O=[N+]([O-])c1ccc(CN2CCC(N3CCN(c4ccccc4)CC3)CC2)cc1 do in these assays?
FBW7 act: 0.6; TEAD-YAP block: 17.1; GPR151 ag: -2.1; MITF primary: 78.4*; MITF inh conf: 3.6; AlphaScreen intf2: 4.6

Results for Nc1nc(Nc2ccc(N3CCOCC3)cc2)cc(-c2csc3ccccc23)n1 ?
FBW7 act: -0.1; TEAD-YAP block: -32.0; GPR151 ag: -1.0; MITF primary: 15.3

Results for Cc1ccccc1C(=O)NC(=S)N1CCN(c2ccc([N+](=O)[O-])cc2)CC1 ?
FBW7 act: -0.1; TEAD-YAP block: -1.1; GPR151 ag: -1.1; MITF primary: -1.4

How did O=C(CSc1ccc(F)cc1)N1CC(c2nc3ccccc3[nH]2)C1 do in these assays?
FBW7 act: -0.4; TEAD-YAP block: 4.5; GPR151 ag: 0.0; MITF primary: 60.4*; MITF inh conf: 5.6; AlphaScreen intf2: 14.3

How did CCOC(=O)C1=C(c2ccccc2)NC(=O)NC1c1cccc(OCC)c1OC (stereo not drawn) do in these assays?
FBW7 act: 0.1; TEAD-YAP block: 4.5; GPR151 ag: -0.5; MITF primary: 11.8

Results for COc1ccc(CN2CCN(C(=O)c3ccncc3)CC2)c(OC)c1 ?
FBW7 act: -0.5; TEAD-YAP block: -16.0; GPR151 ag: 0.0; MITF primary: 60.1*; MITF inh conf: 17.2; AlphaScreen intf2: -4.5

How did O=C(CSc1nc2ccsc2c(=O)n1CCc1ccccc1)NCc1ccccc1 do in these assays?
FBW7 act: 0.0; TEAD-YAP block: -6.1; GPR151 ag: 0.8; MITF primary: 0.3

What do the screens show for `Cc1cc2[nH]c(=O)c(=O)[nH]c2cc1S(=O)(=O)NC1CCCCC1`?
FBW7 act: -0.1; TEAD-YAP block: -2.8; GPR151 ag: 0.7; MITF primary: 11.5

Results for COc1ccc(-c2cccc3cnc(Nc4ccc(-n5cnc(N6CCOCC6)n5)cc4)nc23)cc1F ?
FBW7 act: 0.8; TEAD-YAP block: 1.4; GPR151 ag: -0.1; MITF primary: -9.9

How did CCOC(=O)c1c(NC(=O)/C(C#N)=C/c2cccnc2)sc2c1CCCC2 do in these assays?
FBW7 act: -0.1; TEAD-YAP block: 4.4; GPR151 ag: 2.7; MITF primary: -4.6

Results for CC(C)C/C=N/NC(=O)c1ccc2c(c1)NC(=O)C(C)(C)O2 ?
FBW7 act: 0.0; TEAD-YAP block: -13.2; GPR151 ag: -0.3; MITF primary: 59.6*; MITF inh conf: 9.1; AlphaScreen intf2: 12.6
